Drawing on PubChem BioAssay (NCI), this text covers growth for 14 compounds.

What all share (assay): NCI-60 one-dose screen, 48 h (100 = growth as untreated, 0 = no growth, -100 = all killed)
Assay [1] concerns HCT-15 colon. Particulars: 10 µM unless noted.
Assay [2] has as its system HT29 colon. Particulars: 10 µM unless noted.
The subject of assay [3] is SNB-75 CNS. Particulars: 10 µM unless noted.
Assay [4] deals with SNB-19 CNS. Particulars: 10 µM unless noted.
Assay [5] relates to U251 CNS. Particulars: 10 µM unless noted.
In assay [6] the test system is PC-3 prostate. The conditions noted are these: 10 µM unless noted.
Assay [7] concerns SK-MEL-5 melanoma. The conditions noted are these: 10 µM unless noted.
Assay [8] relates to UACC-62 melanoma. Particulars: 10 µM unless noted.
Assay [9] has as its system LOX IMVI melanoma. The conditions noted are these: 10 µM unless noted.
Assay [10] has as its system SK-MEL-28 melanoma. Particulars: 10 µM unless noted.
Assay [11] has as its system SK-MEL-2 melanoma. The conditions noted are these: 10 µM unless noted.
For assay [12], the system named is EKVX NSCLC. The conditions noted are these: 10 µM.
The subject of assay [13] is SN12C renal. Particulars: 10 µM unless noted.
Assay [14] relates to UO-31 renal. The conditions noted are these: 10 µM unless noted.
Assay [15] has as its system TK-10 renal. Particulars: 10 µM unless noted.
The subject of assay [16] is ACHN renal. The conditions noted are these: 10 µM unless noted.
The subject of assay [17] is CAKI-1 renal. The conditions noted are these: 10 µM unless noted.
Assay [18] has as its system A498 renal. Particulars: 10 µM unless noted.
Assay [19] deals with CCRF-CEM leukemia. Particulars: 10 µM.
The test system of assay [20] is MOLT-4 leukemia. Particulars: 10 µM unless noted.

Compounds without any hit were thinned out: in the full panel of roughly 83,000, 20% have a hit.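 Single-concentration screen, 48 h exposure, 96-well plates. Endpoint: percent growth. Below 10 = active.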 Values without a mark were called inactive. Activity calls are given as the source filed them.

On to `COc1ccc(C(=O)CN2C(=O)NC(c3ccccc3)(c3ccccc3)C2=O)cc1`, for which the growth in assay [1] was 99.5%; in assay [2], 100%; in [3] it was 86.7%; in [4], 102%; in assay [5], 101%; in [6], 95%. The growth in [7] was 99.7%; in [8], 99.4%; in assay [9], 98%; in [10] it was 103%; in assay [11] it was 99.6%; in [12], 98.9%. The growth was 101% in [13]; 71.2% in assay [14]; 117% in assay [15]; 104% in [16]; 93.6% in assay [17]; 70.5% in assay [18]. Besides, in assay [19], the growth is 94.8%.
For `Cc1nc2c(nnn2-c2ccccc2)c2nc(-c3ccc(Cl)cc3)oc(=O)c12`, the growth in assay [1] is 108%; in [2], 115%; in [3], 91.4%; in assay [4], 107%; in [5], 106%; in [6] it was 105%. Also, the growth is 103% in assay [7]; 98.4% in assay [8]; 96.9% in [9]; 102% in assay [10]; 107% in assay [11]; 110% in assay [12]. For the same compound, the growth in assay [13] was 104%; in assay [14], 83%; in assay [15], 108%; in assay [16] it was 107%; in assay [17], 94.7%; in [18], 105%. For the same compound, the growth in assay [19] is 103%; in [20], 113%.
For `COc1cc(NC(C)CCCN)c2nccc(C)c2c1OC` (centres undefined), the growth in assay [1] was 84.4%; in assay [2] it was 57.9%; in assay [3], 103%; in [4], 97.6%; in assay [5], 64.5%; in assay [6], 72.3%. In addition, the growth in [7] is 86.8%; in assay [8] it was 97.2%; in assay [9], 58.5%; in assay [10], 117%; in assay [11] it was 95.2%; in [12] it was 99.4%. For the same compound, the growth in assay [13] was 82%; in [14], 89.5%; in [15], 114%; in [16], 100%; in assay [17], 99.9%; in [18] it was 83.7%. The growth in assay [19] is 64.8%; in assay [20] it was 73.1%.
As to `CC(=O)c1cc(Nc2cc(C)nc(N)n2)cc(C(C)=O)c1`, the growth in assay [1] is 111%; in assay [2], 111%; in assay [3] it was 90.3%; in [4], 102%; in assay [5] it was 101%; in assay [6] it was 107%. Also, the growth in assay [7] is 100%; in assay [8], 93.7%; in assay [9] it was 99.8%; in [10], 111%; in assay [11], 100%; in assay [12], 101%. Further, the growth in assay [13] is 94.1%; in assay [14], 92.7%; in [15], 94.8%; in assay [16], 102%; in [17], 87%; in assay [18] it was 91.7%. For the same compound, the growth is 86.9% in assay [19] and 91.2% in assay [20].
For the compound `Cc1ncc(C(=O)Nc2ccc(CN3CCN(C)CC3)c(C(F)(F)F)c2)cc1C#Cc1cnc(NC2CC2)c2ncccc12`, the growth was -91.9% (active) in assay [1]; -80.7% (active) in assay [2]; -96.5% (active) in assay [3]; -97.2% (active) in assay [4]; -95% (active) in assay [5]; -66.9% (active) in assay [6]. For the same compound, the growth in assay [7] was -98.5% (active); in assay [8], -62.8% (active); in [9] it was -81% (active); in [10], -91.5% (active); in [11], -27.3% (active); in assay [12], -86% (active). In addition, the growth in assay [13] was -85.3% (active); in assay [14], -97% (active); in assay [15], -92.2% (active); in assay [16], -100% (active); in assay [17], -0.579% (active); in [18], -60.4% (active). In addition, the growth is -43% (active) in assay [19] and -65.4% (active) in assay [20].
On to `FC(F)(F)c1cccc(-c2[nH]ncc2-c2nnnn2-c2ccccc2)c1`, for which the growth in assay [1] is 35.6%; in assay [2] it was 15.1%; in assay [3] it was 47.5%; in assay [4], 50.8%; in assay [5], 30.1%; in [6], 44%. For the same compound, the growth in [7] was 20.8%; in assay [8], 36.9%; in [9], 44.8%; in assay [10], 60.8%; in assay [11], 78.3%; in assay [12] it was 52.6%. Also, the growth in assay [13] is 65.5%; in assay [14], 72.4%; in assay [15] it was 65.5%; in assay [16] it was 68.6%; in [17], 69.4%; in assay [18], 43.4%. Moreover, the growth is 53.5% in assay [19] and 27.1% in [20].
For `COc1ccc(NC(=O)/C=C(C)/C=C/C=C(C)/C=C/C2=C(C)CCCC2(C)C)cc1`, the growth in assay [1] was 72.5%; in assay [2] it was 72.4%; in assay [3] it was 66.3%; in assay [4], 110%; in assay [5], 26.3%; in [6], 63.1%. Besides, the growth was 110% in assay [7]; 77.4% in [8]; 68.4% in assay [9]; 105% in assay [10]; 61.6% in [11]; 82.7% in assay [12]. Also, the growth in assay [13] is 65.9%; in assay [14], 53%; in [15], 61.6%; in [16], 54%; in assay [17] it was 66.6%; in assay [18], 91.1%. For the same compound, the growth is 60.6% in [19] and 76.1% in assay [20].
As for `CCOC(=O)CSSCC(=O)OCC`, the growth in [1] was 102%; in assay [2], 112%; in assay [3], 94.4%; in [4], 108%; in [5] it was 98.4%; in assay [6], 100%. Moreover, the growth was 99.8% in [7]; 98.4% in assay [8]; 111% in assay [9]; 107% in [10]; 111% in assay [11]; 105% in [12]. Further, the growth was 103% in assay [13]; 100% in assay [14]; 103% in assay [15]; 103% in [16]; 97.5% in assay [17]; 118% in assay [18]. The growth in assay [19] was 95.9%; in assay [20], 90.3%.
For `Cc1ccc(C(=O)Nc2ccc(CN3CCN(C)CC3)c(C(F)(F)F)c2)cc1C#Cc1cnc(N)c2ccc(C#N)cc12`, the growth is 23.2% in assay [1]; 10.5% in assay [2]; 51.5% in [3]; 63.3% in assay [4]; 48.9% in assay [5]; 51.7% in assay [6]. Besides, the growth was 13.5% in [7]; 25.4% in [8]; 21% in assay [9]; 12.9% in assay [10]; 25.1% in assay [11]; 53.4% in assay [12]. The growth in assay [13] is 24.1%; in assay [14], 14.3%; in assay [15], 52.7%; in assay [16], 9.19% (active); in assay [17] it was 33.6%; in [18] it was 35.7%. For the same compound, the growth in assay [19] was 7.71% (active); in assay [20] it was -8.2% (active).
For `CC(=O)Nc1nc(C)c(C(=O)NN)s1`, the growth in assay [1] is 107%; in assay [2] it was 106%; in assay [3], 88.8%; in [4], 94.4%; in [5], 92.1%; in assay [6], 84.4%. Also, the growth in assay [7] is 102%; in assay [8] it was 91.9%; in assay [9] it was 96.1%; in assay [10], 100%; in [11], 24.7%; in assay [12], 143%. Further, the growth in [13] was 95.2%; in assay [14], 86.1%; in [15], 203%; in assay [16] it was 93.6%; in [17], 125%; in assay [18], 106%. For the same compound, the results for the growth in assay [19] and in assay [20] were 94.9% and 111%, respectively.
`COc1ccc(Cn2cc3c(c2-c2ccc(O)cc2)CCc2cnoc2-3)cc1`: the growth in assay [1] was 21.3%; in [2], 19.9%; in assay [3], 19.1%; in [4] it was 47.1%; in assay [5], 27.6%; in assay [6], 27%. Also, the growth in [7] was 19.2%; in assay [8], 44.5%; in assay [9] it was 35.4%; in assay [10], 54.3%; in assay [11], 43.7%; in assay [12], 28.3%. The growth in assay [13] is 40.8%; in assay [14], 35.4%; in [15], 72.8%; in [16], 34.1%; in [17] it was 15.3%; in assay [18] it was -1.96% (active). Further, the figures for the growth in assay [19] and in assay [20] were 14.1% and 24.3%, respectively.
Take `COC(=O)c1ccc(C(=Nc2ccc(N(C)C(=O)CN3CCN(C)CC3)cc2)c2c(O)[nH]c3ccc(C(=O)OC)cc23)cc1`: the growth in assay [1] is 27%; in assay [2] it was 29.7%; in [3], 24.6%; in [4] it was 55.3%; in assay [5], 29%; in [6], 28.8%. Also, the growth is 36.4% in assay [7]; 42.7% in assay [8]; 38.5% in assay [9]; 50.4% in assay [10]; 47.7% in assay [11]; 64.3% in assay [12]. For the same compound, the growth was 17.3% in assay [13]; 38.3% in assay [14]; 51.7% in assay [15]; 18.6% in assay [16]; 11.9% in [17]; 18.2% in assay [18]. For the same compound, the values for the growth in assay [19] and in assay [20] were 12.3% and 14.8%, respectively.
On to `Cc1nc(NC(=S)Nc2ccc(F)cc2)sc1C(=O)NNC(=S)Nc1ccc(F)cc1`, for which the growth is 61.9% in [1]; 61.7% in assay [2]; 113% in assay [3]; 76.9% in assay [4]; 53.1% in [5]; 52.1% in assay [6]. In addition, the growth in [7] is 48.8%; in [8] it was 36.9%; in assay [9], 70.6%; in assay [10], 78%; in [11] it was 3.22% (active); in assay [12], 63.2%. Moreover, the growth is 71.8% in [13]; 38.7% in [14]; 43.5% in assay [15]; 65.3% in [16]; 101% in assay [17]; 53.6% in [18]. In addition, the growth in assay [19] was 40.1%; in assay [20], 36.5%.
On to `Cc1ccc2c(O)c(O)cc(NC(C)CCCN)c2n1` (centres undefined), for which the growth in [1] is 116%; in assay [2], 47.7%; in assay [3], 108%; in [4], 87.7%; in [5], 25.7%; in assay [6] it was 89.2%. Moreover, the growth was 95.7% in assay [7]; 113% in assay [8]; 31.2% in assay [9]; 131% in assay [10]; 75% in assay [11]; 78% in [12]. Further, the growth was 32.2% in assay [13]; 96.8% in [14]; 104% in assay [15]; 108% in assay [16]; 87.4% in assay [17]; 81.3% in assay [18]. Further, the growth is 39.9% in assay [19] and 7.64% (active) in [20].
